# Laboratory results: PubChem BioAssay (Tox21)
# A number with no mark means an inactive call. Entries that show only a call come without a potency. Activity calls are given as the source filed them. Calls come from the whole dose curve; as a rule, active = well fitted cell-killing curve with a large enough effect in the repeat runs; inconclusive = weak or mixed curves, or effect the other way; inactive = flat fitted curve, though single readings scatter.
# Experiment: qHTS assay to identify small molecule HDAC inhibitors - cell viability counter screen (AID 1259365); note: nearly all actives have a fitted effect of over 50% in size
# Settings: HCT-116 viability, CellTiter-Glo ATP luminescence, 2 h; series mostly up to 92.4 µM
# Description: U.S. Tox21 Program National Center for Advancing Translational Sciences [NCATS] NIH Chemical Genomics Center [NCGC] U.S. Environmental Protection Agency [EPA] National Institutes of Environmental Health Sciences [NIEHS] National Toxicology Program [NTP] U.S. Food and Drug Administration [FDA] Tox21 Assay Overview: Histone deacetylases (HDACs) are a group of epigenetic enzymes that regulate gene expression by histone deacetylation. HDACs are capable of introducing epigenetic modifications and such aberrations contribute to the onset and progression of several human diseases, thus making HDACs a popular therapeutic target. For identifying endogenous class I/II HDAC inhibitors a homogenous, luminogenic HDAC I/II cell based assay was used to measure the relative activity of class I and II HDACs from cells. Wild type HCT-116 cells were used to screen Tox21 compound libraries for identifying class I/II HDAC inhibitors.
# Tox21 Assay Protocol Summary: HCT-116 cells were dispensed at 1,500 per well in 5uL of culture medium into white solid bottom 1536-well plates (Greiner Bio-One, Monroe, NC) using a Multidrop Combi (Thermo Scientific, Waltham, MA) dispenser. The assay plates were incubated at 37 C and 5% CO2 for an overnight, and then 23nL of compounds dissolved in DMSO and positive control were transferred using a Pintool station (Wako, San Diego, CA). The assay plates were incubated at 37C and 5% CO2 for 2hr. After compound treatment, 4uL of CellTiter-Glo reagent (Promega Corporation, Madison, WI) was added to each well of the assay plates using Flying Reagent Dispenser (FRD, Aurora Discovery, San Diego, CA) and incubated the assay plates at room temperature for 30min. The luminescence signal was quantified using a ViewLux plate reader (Perkin Elmer, Shelton, CT).
Structure (SMILES),Potency,"activity change, negative = cytotoxicity"
O=C(O)c1cccc(O)c1,inactive,–
O=S(=O)(c1ccccc1)c1ccc(Cl)cc1,inactive,–
CC(N)CN (stereo not given),inactive,–
CC(C)C(=O)O,inactive,–
O=C(c1ccc(O)cc1)c1ccc(Cl)cc1,inactive,–
Cc1oc(C)c(C(=O)Nc2ccccc2)c1C,inactive,–
COC(OC)(C(=O)c1ccccc1)c1ccccc1,inactive,–
CC(C)=CC=O,inactive,–
CC(Cl)C(Cl)Cl (stereo not given),inactive,–
CCOC(=O)[C@@H](C)Oc1ccc(Oc2nc3ccc(Cl)cc3o2)cc1,inactive,–
Nc1nc(Cl)nc2c1ncn2[C@@H]1O[C@H](CO)[C@@H](O)[C@@H]1F,inactive,–
CC(=O)Oc1ccc(C(=C2CCCCC2)c2ccc(OC(C)=O)cc2)cc1,inactive,–
Fc1ccccc1[C@@H](F)COC1CCC(Nc2ncnc3[nH]ncc23)CC1 (stereo not given in full),inactive,–
CCCCN(CCCC)C(=S)SSC(=S)N(CCCC)CCCC,inactive,–
c1cnc2c(n1)CCCC2,inactive,–
COc1cc2c(cc1OC)-c1cc(=Nc3c(C)cc(C)cc3C)n(C)c(=O)n1CC2,inactive,–
CCc1cccc(N(C)C(N)=Nc2cccc3ccccc23)c1,inactive,–
CCCOC(=O)c1ccc(C(=O)OCCC)nc1,inactive,–
OC/C(Br)=C(\Br)CO,inactive,–
C[N+](C)(C)CCOC(N)=O,inactive,–

Structure (SMILES),Potency,"activity change, negative = cytotoxicity"
Oc1ccc(Nc2ccccc2)cc1,inactive,–
COC(=O)c1cc(Cl)ccc1NS(=O)(=O)C(F)(F)F,inactive,–
O=C(CCCN1CCC(O)(c2ccc(Br)cc2)CC1)c1ccc(F)cc1,inactive,–
C[N+]1(C)CCC(=C(c2ccccc2)c2ccccc2)CC1,inactive,–
COCCOC(=O)C1=C(C)NC(C)=C(C(=O)OC/C=C/c2ccccc2)C1c1cccc([N+](=O)[O-])c1 (stereo not given),inactive,–
CC1CN(c2cc3c(cc2F)c(=O)c(C(=O)O)cn3-c2ccc(F)cc2F)CCN1 (stereo not given),–,-1.14% [at 8.39 µM]
COCCOC,inactive,–
CO[Si](C)(OC)OC,inactive,–
CC1=CC(O)CC(C)(C)C1 (stereo not given),inactive,–
c1cc[c]([Bi]([c]2ccccc2)[c]2ccccc2)cc1,inactive,–
C/C=C(\C)C(=O)OCCC(C)CCC=C(C)C (stereo not given),inactive,–
CCOC(=O)CC(=O)C(=O)OCC,inactive,–
CCc1c2c(nc3ccc(OC(=O)N4CCC(N5CCCCC5)CC4)cc13)-c1cc3c(c(=O)n1C2)COC(=O)[C@]3(O)CC,inactive,–
CC(C)OCC1CO1 (stereo not given),inactive,–
CC(=O)[C@H]1CC[C@H]2[C@@H]3C=CC4=CC(=O)CC[C@@]4(C)[C@@H]3CC[C@]12C,inactive,–
CCOC(=O)c1ccccc1C,inactive,–
CC1=CC(=O)CC(C)(C)C1(O)/C=C/C(C)=C\C(=O)O (stereo not given),inactive,–
CCCCC(CC)CNCC(CC)CCCC (stereo not given),inactive,–
NCC1CCCC(CN)C1 (stereo not given),inactive,–
CCNC(=O)N1CCN(CCCC(c2ccc(F)cc2)c2ccc(F)cc2)CC1,inactive,–
